Assay outcomes (PubChem)
MCF10A rerep: A quantitative high throughput screen for small molecules that induce DNA re-replication in MCF 10a normal breast cells | MCF 10A DNA re-replication, Hoechst nuclear intensity, 48 h | Potency, µM (series often up to 46.1 µM), for the others: top-dose activity, positive = re-replication, usual class: activators | 2.9% of 350,000 active | AID 624296, 2012; further: potency means the concentration at half of the fitted maximal effect; % of control where 0% means no effect; nearly all actives have a fitted effect of over 50% in size
RORgamma inh: qHTS for inhibitors of ROR gamma transcriptional activity; Nuclear receptor ROR-gamma (Mus musculus), P51450; Drosophila S2 Gal4-RORgamma UAS-luciferase reporter, 20 h; Potency, µM (titrated, usually from 53.6 µM), without a hit: at the highest dose activity change, negative = inhibition, actives largely listed as inhibitors; 5.4% of 310,000 active; further: potency means the concentration at half of the fitted maximal effect; on the % scale 0 is the no-effect control and ±100 the full control effect; nearly all actives have a fitted effect of over 60% in size
Target sequence (P51450 whole entry, looked up, the tested form may be a part): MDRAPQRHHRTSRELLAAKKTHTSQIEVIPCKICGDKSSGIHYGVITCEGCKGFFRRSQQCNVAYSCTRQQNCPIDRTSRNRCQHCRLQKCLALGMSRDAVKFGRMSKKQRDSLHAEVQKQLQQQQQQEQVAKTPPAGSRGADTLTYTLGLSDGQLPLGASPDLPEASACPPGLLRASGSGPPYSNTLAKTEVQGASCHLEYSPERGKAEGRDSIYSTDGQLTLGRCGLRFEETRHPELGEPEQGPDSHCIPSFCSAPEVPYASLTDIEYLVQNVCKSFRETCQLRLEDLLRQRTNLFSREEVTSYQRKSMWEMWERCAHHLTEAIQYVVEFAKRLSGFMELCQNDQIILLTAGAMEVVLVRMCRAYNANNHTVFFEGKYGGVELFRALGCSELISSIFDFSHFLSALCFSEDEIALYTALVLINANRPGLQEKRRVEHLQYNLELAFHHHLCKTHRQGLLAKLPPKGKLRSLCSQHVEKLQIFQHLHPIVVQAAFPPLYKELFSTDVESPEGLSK
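Compounds are pin-transferred onto Drosophila Schneider cells expressing a copper-inducible Gal4–ROR gamma transactivation domain fusion. After 1 hr, copper sulfate is added to 700 uM final; luciferase is read 20 hr later.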
IL1B secr inh: qHTS for Inhibitors of Inflammasome Signaling: IL-1-beta AlphaLISA Primary Screen; THP-1 LPS/ATP IL-1B secretion, AlphaLISA, 16 h; stronger effect = lower value; activity change, % at 57.5 µM; 4.7% of 360,000 active; AID 743279, 2014; in the data active means activity change below about -50%; inconclusive means mostly about -30% to -49%; further: on the % scale 0 is the no-effect control and ±100 the full control effect
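Secreted IL-1B measured by AlphaLISA bead assay after 16 h compound exposure of THP-1 cells; compounds (final up to 57.5 uM) added 1 h before LPS (250 ng/mL) and ATP (1.25 mM) stimulation; lower signal means less secretion.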
SW480 rereplic: A quantitative high throughput screen for small molecules that induce DNA re-replication in SW480 colon adenocarcinoma cells. 1.8% of 340,000 active. SW480 DNA re-replication, Hoechst DNA content imaging, 48 h. Potency, µM (doses to about 46.1 µM), inactives show at the top dose re-replication activation, usual class: activators. AID 624297, 2012; further: potency means the concentration at half of the fitted maximal effect; % of control where 0% means no effect; nearly all actives have a fitted effect of over 55% in size
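DNA re-replication was detected as more nuclei of elevated Hoechst intensity after 48 hr exposure to compound (23 nL pinned per well of 250 cells).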
Gal4-VP16 FLuc: VP16 counterscreen qHTS for inhibitors of ROR gamma transcriptional activity; Drosophila S2 Gal4-VP16 UAS-luciferase, luminescence, 20 h; AID 2546, 2010; Potency, µM (series often up to 53.6 µM), for the others: top-dose activity, negative = inhibition, most hits filed as inhibitors; 3.5% of 310,000 active;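 further: Gal4-VP16 expression switched on by copper sulfate through the metallothionein promoter; potency means the concentration at half of the fitted maximal effect; on the % scale 0 is the no-effect control and ±100 the full control effect; nearly all actives have a fitted effect of over 50% in size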
Active calls of the source: *; ? = inconclusive; . = no result shown; [ ] = dose if it differs, or a comment. Sampled rows, rich in hits. Any-hit rate of the full collection: about 11%. Unless noted, the call rests on the fitted dose curve; in most records, active means well fitted curve in the direction sought with a large enough effect; inconclusive means small, poorly fitted or top-dose-only effect, or another doubt; inactive means no such curve, though single readings can be large; an effect the other way counts as inactive or inconclusive.

SMILES | MCF10A rerep | RORgamma inh | IL1B secr inh | SW480 rereplic | Gal4-VP16 FLuc
CCOC(=O)c1c(-c2ccc(C)o2)csc1NC(=S)NC(=O)c1ccc(F)cc1 | ? | 1.8µM* | 17 | 18% | 3.2µM*
CC(C)c1ccc(O)c(NC(=S)NC(=O)c2cccnc2)c1 | ? | 0.71µM* | 12 | 1% | 1.4µM*
COc1ccc(C2c3c(ncn(CCCO)c3=N)Oc3ccc4ccccc4c32)cc1OC (configuration not stated) | ? | -20% | -100* | ? | -1%
COc1ccc2nc(-c3ccccc3)cc(C(=O)OCC(=O)N3CCCCC3)c2c1 | -4% | . | 0 | 21µM* | .
COc1cc(S(=O)(=O)Nc2ccc(C)cc2)ccc1N=Cc1c(C)[nH]n(-c2ccc(C)cc2)c1=O | -1% | -1% | -7 | -6% | -10%
O=C(Nc1ccc(N2CCOCC2)c(S(=O)(=O)Nc2ccc(Cl)cc2)c1)c1cnccn1 | 1% | ? | -17 | -13% | -1%
COc1ccc(/C=N/N=C2/NC(=O)C(CC(=O)O)S2)cc1OCc1ccccc1Cl (configuration not stated) | ? | 23% | -8 | 0% | -4%
CCOCCCNC(=O)C(c1ccc(C)cc1)N(Cc1cccs1)C(=O)c1ccccc1O (configuration not stated) | 2% | 16% | -108* | -3% | -4%
O=C(CNC(=S)N(Cc1ccccc1)Cc1ccccc1F)NCc1ccc(Cl)cc1 | 23µM* | 2µM* | -83* | 17% | -15%
CC(C)c1ccc(NC(=O)NCc2cccnc2)cc1 | 0% | 53% | 10 | 1% | ?
O=C(c1cc(-c2ccccc2Cl)nc2ccccc12)N1CCN(c2ccccc2O)CC1 | ? | . | -70* | 2% | .
NNc1nc(-c2ccccc2)cc(-c2ccccc2)n1 | 6% | 4.5µM* | ? | -36% | -9%
CC(=O)c1ccc(NC(=O)Nc2ccc(S(=O)(=O)N3CCCC3)cc2)cc1 | 12% | 25% | -108* | -11% | -6%
O=C(CSc1nc2ccc(Nc3nc(N4CCOCC4)nc(N4CCOCC4)n3)cc2s1)Nc1ccccc1F | 2.1µM* | -33% | 40 | 2.9µM* | -24%
O=C(Nc1ccc(F)cc1)c1ccc(S(=O)(=O)N2CCCC2)cc1 | 10% | 1% | -75* | -5% | 9%
COc1cc(C2C3C(=O)N(c4ccccc4)C(=O)C3ON2c2ccccc2)cc(OC)c1OC (configuration not stated) | 0% | 9% | 17 | -8% | 0%
CCN(CC)CCn1c2c(c(SCC(=O)Nc3cccc(C(C)=O)c3)nc1=O)CCCC2 | 9% | . | -3 | -5% | .
Cc1ccc(S(=O)(=O)CCSc2nc(C)cc(C(F)(F)F)c2C#N)cc1 | ? | ? | -101* | ? | -10%
CC(NC(=O)c1ccc(CS(C)(=O)=O)cc1)C1CC2CCC1C2 (configuration not stated) | -5% | 1% | 6 | -2% | -1%
COC(=O)NC(NC(=S)Nc1cccc(C)c1)C(Cl)(Cl)Cl (configuration not stated) | -33% | -14% | -17 | 5% | -20%
NNc1nc(N)c2c(n1)-c1ccccc1CC21CCCC1 | ? | 18µM* | -9 | ? | ?
N#CC1(c2ccc(NC(=O)c3ccccc3F)cc2)CCCC1 | 14% | -20% | -69* | 2% | ?
CCCn1c(SC(C)C(=O)NC2CCCC(C)C2C)n[nH]c1=O (configuration not stated) | . | . | 5 | . | .
CC(CC(C)(C)C)CP(=O)(O)CC(C)CC(C)(C)C (configuration not stated) | . | 15% | . | . | -8%
Cc1ccccc1-c1cc(NCc2ccccc2)ncn1 | . | -5% | . | . | 20%
SMILES | MCF10A rerep | RORgamma inh | IL1B secr inh | SW480 rereplic | Gal4-VP16 FLuc
Cc1ccc(C(=O)Nc2cccc(C(O)c3ccccc3)c2)cc1 (configuration not stated) | -1% | . | -51* | -21% | .
COC(=O)c1cc(C)nc2c1C(=O)C(=O)C=C2N1CCOCC1 | ? | . | -100* | ? | .
COc1cccc(-c2c(C(=O)N/N=C/c3ccncc3)nnn2-c2nonc2N)c1 | -41% | 17% | -1 | -2% | 11%
CCc1ccc(/C=C/C(=O)c2c(C)cc(C)[nH]c2=O)cc1 | 18µM* | ? | -120* | ? | ?
O=C1SC(SCc2ccccc2)=N/C1=C\c1ccc(C(=O)O)cc1 | 0% | 3% | -58* | -1% | 0%
CC1CCN(c2nc3nonc3nc2Nc2ccc(F)cc2)CC1 | -7% | 1% | -76* | ? | 0%
Cc1cccc(NC(=S)N2CCN(S(=O)(=O)c3cccc(F)c3)CC2)c1 | ? | 11µM* | -14 | ? | 1%
COc1ccc(-c2cnnc(N/N=C/c3ccc(-c4ccc([N+](=O)[O-])cc4)o3)n2)cc1 | 1µM* | -36% | 54 | ? | -6%
CCCS(=O)(=O)NC(=O)C1(C)CCCN(C(=O)c2ccc(OC)cc2)C1 (configuration not stated) | . | . | 38 | . | .
CC1CCCN(C2=NC(=O)/C(=C/c3cn(-c4ccccc4)nc3-c3cccc(S(=O)(=O)N(C)C)c3)S2)C1 (configuration not stated) | ? | 20% | -17 | 0% | -12%
FC(F)(F)c1nc(-c2cccnc2)ncc1-c1nnnn1-c1ccccc1 | 8% | 31% | -11 | 10% | -7%
Cc1ccc(NC(=O)COC(=O)c2cccc(S(=O)(=O)N3CCCCCC3)c2)cc1 | . | . | 17 | . | .
CC(C)(C)C1CCN2CCCC(c3ccc([N+](=O)[O-])cc3)(C1)C21OCCO1 (configuration not stated) | . | . | 26 | . | .
COc1cc(OC)cc(C(=O)NNc2nc3cc4c(cc3s2)OCO4)c1 | 3% | 4.5µM* | -27 | 1% | 13µM*
N#Cc1nc(-c2ccccc2Cl)oc1N1CCCCC1 | ? | 1% | -51* | 0% | 7%
O=C(NCCN1C(=O)S/C(=C\c2ccc(Cl)cc2Cl)C1=O)C1=COCCO1 | 13µM* | . | ? | ? | .
COc1cccc(C(=O)CC(=O)C(=O)Nc2cc(OC)c(OC)c(OC)c2)c1 | . | 0% | . | . | 0%
O=C(N/C(=C\c1ccc(-c2ccccc2)o1)C(=O)N1CCOCC1)c1ccccc1 | -1% | 30% | -63* | 2% | -5%
Cc1cc(N2CCN(C)CC2)nc2ccc(NC(=S)N3CCCCC3)cc12 | 18µM* | -11% | -14 | ? | 4%
C[C@H](CO)N1C[C@H](C)[C@@H](CN(C)C(=O)Nc2ccc(C(F)(F)F)cc2)Oc2ccc(NC(=O)Nc3ccc(C(F)(F)F)cc3)cc2C1=O | -1% | . | ? | 10% | .
CCOC(=O)C1=C(C)N(C)C(=S)NC1c1cccc(Cl)c1Cl (configuration not stated) | 3% | 4µM* | 9 | 6% | ?
Cc1sc(NC(=O)/C=C/C(=O)O)c(C(N)=O)c1-c1ccc(C(C)(C)C)cc1 | 21µM* | ? | -91* | ? | -10%
Cc1ccc2nc(-c3ccc4c(c3)OCCO4)cc(C(=O)O)c2c1 | 17% | 5µM* | 14 | 5% | 7%[0.365 µM]
CCOC(=O)c1c(C)[nH]c(C2=NNC(=Nc3ccc(OCC)cc3)SC2)c1C | ? | ? | -52* | ? | ?
CC1CCc2nc(NC(=O)C3CC3)sc2C1 (configuration not stated) | 3% | 31% | 15 | 2% | 19%
CCn1c(=N)c(C(=O)NC)cc2c(=O)n3cccc(C)c3nc21 | ? | -22% | -21 | 13µM* | -3%
